According to PubChem BioAssay (NCATS):
“And” between values parts separate entries of the source, which are not always exact repeats. Equal values may be shown once. Records with an inconclusive call do not appear. Entries that show only a call come without a potency. The source made the active and inactive calls. Unless noted, the call rests on the fitted dose curve; in most records, active means well fitted curve in the direction sought with a large enough effect; inconclusive means small, poorly fitted or top-dose-only effect, or another doubt; inactive means no such curve, though single readings can be large; an effect the other way counts as inactive or inconclusive.

Legend:
[1] = Cell Viability - SK-N-SH (AID 435; calls by dose curve;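 further: potency means the concentration at half of the fitted maximal effect; compound exposure lasted 40 h at 37 °C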); conditions: SK-N-SH neuroblastoma cell viability qHTS
Method in brief: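 Luminescent ATP signal served as the viability read-out after 40 hours of compound treatment of human neuroblastoma SK-N-SH cells. Concentration-response data, scaled between DMSO and 100 uM tamoxifen, gave AC50 values by standard Hill modeling.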

[2] = Cell Viability - Renal Proximal Tubule (AID 545); conditions: renal proximal tubule cells viability; series mostly up to 91.7 µM; further: nearly all actives have a fitted effect of over 40% in size
Method in brief: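 Luminescent ATP signal (CellTiter-Glo) served as the viability read-out after 40 hr compound exposure of freshly isolated rat proximal tubule cells at 37 °C. Concentration-dependent ATP loss was fitted with the Hill equation to give AC50.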

[3] = Cellular Toxicity (caspase-3) HepG2 (AID 654); conditions: HepG2 caspase-3 activation, luminescence, 0% = DMSO only, 100% = tamoxifen; series mostly up to 92.2 µM;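 further: cells exposed to compound for 16 hours before reading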
Method in brief: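 Concentration-response AC50 values reflect caspase-3/7 induction in HepG2 cells after 16 hours of compound exposure, quantified by luminescence from liberated aminoluciferin and referenced to 100 uM tamoxifen as full stimulation.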

[4] = Cellular Toxicity (caspase-3) SK-N-SH (AID 661); conditions: SK-N-SH caspase-3 activation, qHTS; series mostly up to 91.7 µM
Method in brief: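 Apoptosis readout in SK-N-SH neuroblastoma: Caspase-Glo 3/7 luminescence following 16 hr treatment in complete culture medium. Normalization used DMSO and 10 uM staurosporine controls.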

[5] = target: Cytochrome P450 3A4 (Homo sapiens) (UniProt P08684); experiment: qHTS Assay for Inhibitors and Substrates of Cytochrome P450 3A4 (AID 884); conditions: recombinant CYP3A4, Luciferin-PPXE luminescence; series mostly up to 57.1 µM; further: nearly all actives have a fitted effect of over 50% in size
Method in brief: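 Luminescent readout of luciferin produced by CYP3A4 (20 nM) dealkylation of Luciferin-PPXE, 25 uM (its KM). NADPH-driven reaction ran 60 min at RT after 10 min compound preincubation; data scaled to 57 uM ketoconazole as 100% inhibition.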

[6] = Cell Viability - LYMP2-004 (AID 966); conditions: LYMP2-004 lymphoblastoid cell viability, qHTS; series mostly up to 92.2 µM;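 further: cells exposed to compound for 24 h; nearly all actives have a fitted effect of over 65% in size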
Method in brief: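 Viable-cell number estimated from ATP luminescence (CellTiter-Glo) in 2500 human lymphoblastoid cells/well after 24 hr at 37 C with compound. AC50 fitted to the standard Hill equation.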

[7] = Cell Viability - LYMP2-015 (AID 971); conditions: LYMP2-015 lymphoblastoid cell viability; series mostly up to 92.2 µM;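 further: cells exposed to compound for 24 h; nearly all actives have a fitted effect of over 55% in size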
Method in brief: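 AC50 values reflect Hill-model fits of ATP-based luminescence (CellTiter-Glo) from a human lymphoblastoid line, 2500 cells/well, treated 24 hr at 37 C.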

[8] = Cell Viability - LYMP2-010 (AID 981); conditions: LYMP2-010 lymphoblastoid cell viability, qHTS; series mostly up to 92.2 µM;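 further: cells exposed to compound for 24 hours at 37 °C; nearly all actives have a fitted effect of over 55% in size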
Method in brief: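 This 24 hr viability screen uses LYMP2-010 lymphoblastoid cells, quantifies ATP via luciferase luminescence, and derives AC50 from Hill fits of qHTS concentration-response data.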

[9] = Cell Viability - LYMP2-012 (AID 982); conditions: LYMP2-012 lymphoblastoid cell viability qHTS; series mostly up to 92.2 µM;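 further: cellular ATP by luciferase luminescence where a drop means cytotoxicity; cells exposed to compound for one day before reading; nearly all actives have a fitted effect of over 55% in size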
[10] = Cell Viability - LYMP2-018 (AID 985); conditions: LYMP2-018 lymphoblastoid cells, viability (qHTS); series mostly up to 92.2 µM; further: nearly all actives have a fitted effect of over 50% in size
Method in brief: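 In this qHTS viability assay, cells are treated for 24 hr and cellular ATP is quantified by luciferase-based luminescence, with tetraoctylammonium bromide as positive control.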

[11] = Cell Viability - LYMP2-020 (AID 986); conditions: series mostly up to 92.2 µM;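 further: cells exposed to compound for 24 h at 37 °C; nearly all actives have a fitted effect of over 55% in size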
Method in brief: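 Cells at 2500 per well receive a 24 hr compound exposure at 37 C. Viability is measured as ATP-dependent luciferase luminescence, with AC50 modeled from qHTS concentration-response curves.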

[12] = qHTS assay for small molecule agonists of retinoid X receptor alpha signaling (AID 588544; calls by dose curve); conditions: HEK293T RXRa-UAS-bla, beta-lactamase reporter, 18 h; 530 nm emission
[13] = target: Retinoic acid receptor RXR-alpha (Homo sapiens) (UniProt P19793); experiment: as above; conditions: HEK293T RXRa-UAS-bla, beta-lactamase reporter, 18 h; series mostly up to 76.7 µM
[14] = target: Thyroid hormone receptor beta (Homo sapiens) (UniProt P10828); experiment: qHTS assay for small molecule agonists of thyroid hormone receptor beta signaling (AID 588545; calls by dose curve); conditions: TR-UAS-bla GripTite HEK 293, beta-lactamase ratio, agonist mode, 18 h; series mostly up to 76.7 µM
Method in brief: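 TR-UAS-bla-GripTite HEK 293 cells in medium with 2% charcoal/dextran FBS, 0.1 mM NEAA and 1 mM sodium pyruvate were treated with titrated compounds for 18 hrs at 37 C. Beta-lactamase reporter was read with CCF4 dye (ex 405, em 460/530 nm); EC50 from Hill fits.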

[15] = target: Voltage-gated inwardly rectifying potassium channel KCNH2 (Homo sapiens) (UniProt Q12809); experiment: qHTS Assay for Small Molecule Inhibitors of the Human hERG Channel Activity (AID 588834); conditions: U2OS BacMam hERG, FluxOR thallium flux fluorescence; series mostly up to 92.2 µM;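 further: top concentration of the series differs between compounds; lower thallium flux fluorescence means stronger hERG block; nearly all actives have a fitted effect of over 50% in size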
Method in brief: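 Step 1: BacMam hERG transduction of U2OS, 4 hrs RT. Step 2: overnight 37 °C, plate 2000 cells/well, 4 hr. Step 3: FluxOR load, compound 10 min, stimulate, read fluorescence.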

[16] = qHTS assay for environmental chemicals that activate the Aryl hydrocarbon Receptor (AhR) signaling pathway (AID 651777); conditions: 1A2-DRE human hepatoma cells, luciferase, 24 h; activation: stronger effect = higher value; further: nearly all actives have a fitted effect of over 15% in size
Method in brief: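 Following a 24 hr incubation with test chemicals at 37 C and 5% CO2, 1A2-DRE human hepatoma cells received One-Glo reagent; after 30 min at room temperature, luciferase output reflected CYP1A2 induction via AhR.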

[17] = target: Nuclear receptor ROR-gamma (Homo sapiens) (UniProt P51449); experiment: qHTS assay for small molecule antagonists of the retinoid-related orphan receptor gamma (ROR-gamma) signaling pathway (AID 651802); conditions: ROR-gamma antagonist cell reporter assay; series mostly up to 92.2 µM; further: nearly all actives have a fitted effect of over 60% in size; further: potency means the concentration at half of the fitted maximal effect
Method in brief: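 Doxycycline-induced reporter activity in engineered CHO cells (TET-inducible ROR, RORE-LUC) was measured by luminescence after 16hr compound exposure at 37C.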

[18] = qHTS assay for cell viability of the p53RE-bla HCT-116 cell line (AID 743292); conditions: p53RE-bla HCT-116 viability, ATP luminescence, 16 h; series mostly up to 95 µM; further: nearly all actives have a fitted effect of over 55% in size
Method in brief: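 After plating at 4,000 cells per well and a 5 h rest at 37 C, HCT-116 cells carrying p53RE-bla received test chemicals in DMSO. Sixteen hours later at 37 C, CellTiter-Glo was added and luminescence recorded following 30 min at room temperature.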

[19] = qHTS assay for small molecule antagonists of retinoid X receptor alpha signaling (AID 588546; active means well fitted inhibition curve with a large enough effect in the signal ratio, with a control signal flat, not every such curve was filed as active; the % refers to the signal ratio;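 further: cells stimulated with 9-cis-retinoic acid as agonist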); conditions: HEK293T RXRa-UAS-bla, beta-lactamase ratio, antagonist mode; measured here: W530 green channel, cytotoxicity proxy
Method in brief: (§1)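 Beta-lactamase reporter inhibition, read as CCF4 fluorescence ratio (ex 405, em 460/530 nm) after 2 h at RT. HEK293T UAS-bla cells, 2500/well, were stimulated with 9-cis-RA at 500 or 100 nM final alongside test compound for 18 h at 37 C.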

[20] = target: Retinoic acid receptor RXR-alpha (Homo sapiens) (UniProt P19793); experiment: as above; conditions: HEK293T RXRa-UAS-bla, beta-lactamase ratio, antagonist mode
Method in brief: as §1

Chain of Voltage-gated inwardly rectifying potassium channel KCNH2 (Homo sapiens) (Q12809 whole entry, looked up): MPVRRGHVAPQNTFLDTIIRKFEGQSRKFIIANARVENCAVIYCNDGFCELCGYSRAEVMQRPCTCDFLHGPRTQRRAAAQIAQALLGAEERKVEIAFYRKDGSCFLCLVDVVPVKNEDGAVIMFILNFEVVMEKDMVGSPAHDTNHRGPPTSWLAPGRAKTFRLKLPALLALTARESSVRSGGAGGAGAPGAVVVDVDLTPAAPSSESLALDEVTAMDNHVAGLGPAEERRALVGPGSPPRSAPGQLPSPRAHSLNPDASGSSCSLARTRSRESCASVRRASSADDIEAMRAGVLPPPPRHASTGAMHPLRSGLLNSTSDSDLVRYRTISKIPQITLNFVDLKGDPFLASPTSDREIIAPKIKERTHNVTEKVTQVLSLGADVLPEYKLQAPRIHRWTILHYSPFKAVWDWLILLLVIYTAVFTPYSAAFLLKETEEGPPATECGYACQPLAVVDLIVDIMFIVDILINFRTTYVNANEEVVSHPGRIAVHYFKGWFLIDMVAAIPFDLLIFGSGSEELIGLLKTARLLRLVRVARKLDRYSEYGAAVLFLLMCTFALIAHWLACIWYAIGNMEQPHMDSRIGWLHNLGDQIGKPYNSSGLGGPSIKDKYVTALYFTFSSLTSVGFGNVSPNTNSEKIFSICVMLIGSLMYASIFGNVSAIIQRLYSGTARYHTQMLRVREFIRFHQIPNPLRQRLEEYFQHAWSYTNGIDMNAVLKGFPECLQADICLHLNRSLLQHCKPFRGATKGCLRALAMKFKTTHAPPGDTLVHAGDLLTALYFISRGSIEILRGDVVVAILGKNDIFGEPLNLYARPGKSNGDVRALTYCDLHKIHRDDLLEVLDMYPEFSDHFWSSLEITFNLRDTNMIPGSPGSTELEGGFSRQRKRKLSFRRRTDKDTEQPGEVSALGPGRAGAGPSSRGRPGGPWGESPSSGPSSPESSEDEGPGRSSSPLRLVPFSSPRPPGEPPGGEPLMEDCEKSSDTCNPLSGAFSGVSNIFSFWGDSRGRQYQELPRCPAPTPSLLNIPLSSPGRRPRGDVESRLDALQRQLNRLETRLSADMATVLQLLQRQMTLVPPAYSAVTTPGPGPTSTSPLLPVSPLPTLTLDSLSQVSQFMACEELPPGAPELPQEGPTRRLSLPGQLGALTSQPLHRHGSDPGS
Chain of Retinoic acid receptor RXR-alpha (Homo sapiens) (P19793 whole entry, looked up): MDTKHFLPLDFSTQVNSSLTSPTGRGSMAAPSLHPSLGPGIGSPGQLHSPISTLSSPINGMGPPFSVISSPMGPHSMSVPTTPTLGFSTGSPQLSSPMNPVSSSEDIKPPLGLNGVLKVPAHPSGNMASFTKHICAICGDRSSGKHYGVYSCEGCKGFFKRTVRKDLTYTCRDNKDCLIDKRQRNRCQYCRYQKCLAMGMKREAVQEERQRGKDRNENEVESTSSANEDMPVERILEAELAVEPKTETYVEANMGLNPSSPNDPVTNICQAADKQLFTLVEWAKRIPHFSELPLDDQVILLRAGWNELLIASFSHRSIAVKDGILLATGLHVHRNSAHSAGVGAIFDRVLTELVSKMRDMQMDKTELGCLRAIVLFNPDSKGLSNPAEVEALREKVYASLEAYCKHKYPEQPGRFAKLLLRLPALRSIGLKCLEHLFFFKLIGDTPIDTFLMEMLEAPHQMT
Chain of Thyroid hormone receptor beta (Homo sapiens) (P10828 whole entry, looked up): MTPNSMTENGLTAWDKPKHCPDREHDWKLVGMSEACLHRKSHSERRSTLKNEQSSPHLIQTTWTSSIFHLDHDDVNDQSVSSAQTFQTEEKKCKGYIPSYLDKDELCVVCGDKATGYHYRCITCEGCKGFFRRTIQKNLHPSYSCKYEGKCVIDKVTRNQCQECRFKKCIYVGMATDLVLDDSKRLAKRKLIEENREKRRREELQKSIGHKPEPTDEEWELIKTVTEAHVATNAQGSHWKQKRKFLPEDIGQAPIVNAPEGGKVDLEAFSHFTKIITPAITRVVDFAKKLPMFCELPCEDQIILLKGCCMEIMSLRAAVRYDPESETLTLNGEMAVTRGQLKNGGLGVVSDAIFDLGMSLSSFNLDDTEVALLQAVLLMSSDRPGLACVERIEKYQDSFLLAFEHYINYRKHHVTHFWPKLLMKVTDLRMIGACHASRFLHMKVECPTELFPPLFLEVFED
Chain of Nuclear receptor ROR-gamma (Homo sapiens) (P51449 whole entry, looked up): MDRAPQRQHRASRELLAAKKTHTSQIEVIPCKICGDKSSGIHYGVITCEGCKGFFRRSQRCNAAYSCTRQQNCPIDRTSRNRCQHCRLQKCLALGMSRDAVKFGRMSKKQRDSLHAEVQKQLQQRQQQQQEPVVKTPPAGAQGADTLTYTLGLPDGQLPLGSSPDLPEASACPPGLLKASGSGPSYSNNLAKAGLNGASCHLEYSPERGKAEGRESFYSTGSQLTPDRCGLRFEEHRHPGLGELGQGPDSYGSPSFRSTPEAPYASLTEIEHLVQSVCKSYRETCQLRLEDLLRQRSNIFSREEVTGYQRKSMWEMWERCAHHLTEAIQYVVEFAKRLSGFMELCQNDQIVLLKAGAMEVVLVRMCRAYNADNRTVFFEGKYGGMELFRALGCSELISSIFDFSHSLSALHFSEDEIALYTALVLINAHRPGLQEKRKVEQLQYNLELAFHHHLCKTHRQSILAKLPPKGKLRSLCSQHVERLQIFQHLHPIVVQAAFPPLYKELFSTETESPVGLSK
Chain of Cytochrome P450 3A4 (Homo sapiens) (P08684 whole entry, looked up): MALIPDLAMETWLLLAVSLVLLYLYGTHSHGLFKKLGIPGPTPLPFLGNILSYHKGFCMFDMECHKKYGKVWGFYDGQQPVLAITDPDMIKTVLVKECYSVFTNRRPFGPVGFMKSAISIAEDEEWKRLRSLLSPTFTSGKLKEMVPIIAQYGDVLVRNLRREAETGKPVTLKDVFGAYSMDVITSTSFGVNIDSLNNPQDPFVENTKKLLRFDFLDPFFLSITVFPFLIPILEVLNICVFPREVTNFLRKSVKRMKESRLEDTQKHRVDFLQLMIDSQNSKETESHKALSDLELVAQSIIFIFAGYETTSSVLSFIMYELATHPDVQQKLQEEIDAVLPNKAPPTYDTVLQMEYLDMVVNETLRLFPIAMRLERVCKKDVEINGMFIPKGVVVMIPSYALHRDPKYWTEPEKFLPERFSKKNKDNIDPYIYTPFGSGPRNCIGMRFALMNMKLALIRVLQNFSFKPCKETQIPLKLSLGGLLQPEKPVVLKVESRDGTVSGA

Nc1ccc([N+](=O)[O-])cc1[N+](=O)[O-]
Potency [1]: > 92 µM (inactive)
outcome [2]: inactive
outcome [3]: inactive
Potency [4]: inactive
Potency [5]: inactive
Potency [6]: inactive
Potency [7]: inactive
Potency [8]: inactive
Potency [9]: inactive
Potency [10]: inactive
Potency [11]: inactive
max response [12]: -7.45%
outcome [13]: inactive
Potency [14]: inactive
Potency [15]: inactive
activation [16]: 0.484% (inactive)
Potency [17]: 0.944 µM (active)
Potency [18]: inactive

Cl/C=C/Cl
Potency [1]: > 92 µM (inactive)
outcome [2]: inactive
outcome [3]: inactive
Potency [4]: inactive
Potency [5]: inactive
Potency [6]: inactive
Potency [8]: inactive
Potency [9]: inactive
Potency [10]: inactive
Potency [11]: inactive
max response [12]: 1.12%
outcome [13]: inactive
Potency [14]: inactive
max response [19]: -8.73%
max response [20]: 6.16% (inactive)
Potency [15]: inactive
activation [16]: 0.896% (inactive)
Potency [17]: inactive
Potency [18]: inactive

c1ccc(Nc2ccc(Nc3ccccc3)cc2)cc1
Potency [1]: > 92 µM (inactive)
outcome [3]: inactive
Potency [4]: inactive
Potency [5]: inactive
Potency [6]: inactive
Potency [7]: inactive
Potency [8]: inactive
Potency [9]: inactive
Potency [10]: inactive
Potency [11]: inactive
max response [12]: 0.613%
outcome [13]: inactive
Potency [14]: inactive
max response [19]: -12.1%
max response [20]: -13.3% (inactive)
Potency [17]: inactive
Potency [18]: inactive

Nc1c(Cl)cc([N+](=O)[O-])cc1Cl
Potency [1]: > 92 µM (inactive)
outcome [2]: inactive
outcome [3]: inactive
Potency [4]: inactive
Potency [5]: inactive
Potency [6]: inactive
Potency [7]: inactive
Potency [8]: inactive
Potency [9]: inactive
Potency [10]: inactive
Potency [11]: inactive
max response [12]: -1.27% and -9.53%
outcome [13]: inactive
Potency [14]: inactive
max response [19]: 7.55% and -9.5%
max response [20]: 5.54% (inactive) and -6.63% (inactive)
Potency [15]: inactive
activation [16]: -0.0582% (inactive) and 1.9% (inactive)
Potency [18]: inactive

Oc1cc(Cl)ccc1Cl
Potency [1]: > 92 µM (inactive)
outcome [2]: inactive
outcome [3]: inactive
Potency [4]: inactive
Potency [6]: inactive
Potency [7]: inactive
Potency [8]: inactive
Potency [9]: inactive
Potency [10]: inactive
Potency [11]: inactive
max response [12]: -10.2% and -8.32%
outcome [13]: inactive
Potency [14]: inactive
max response [19]: -4.84% and -5.75%
max response [20]: 8.9% (inactive) and 7.36% (inactive)
Potency [15]: inactive
activation [16]: -0.282% (inactive) and -1.1% (inactive)
Potency [17]: inactive
Potency [18]: inactive

CN=C=O
Potency [1]: > 92 µM (inactive)
outcome [2]: inactive
outcome [3]: inactive
Potency [5]: inactive
Potency [6]: inactive
Potency [7]: inactive
Potency [8]: inactive
Potency [9]: inactive
Potency [10]: inactive
Potency [11]: inactive
max response [12]: -13%
outcome [13]: inactive
Potency [14]: inactive
max response [19]: -1.71%
max response [20]: 0.777% (inactive)
Potency [15]: inactive
activation [16]: -0.54% (inactive)
Potency [17]: inactive
Potency [18]: inactive

CCCCC(=O)Cl
Potency [1]: > 92 µM (inactive)
outcome [2]: inactive
outcome [3]: inactive
Potency [5]: inactive
Potency [6]: inactive
Potency [7]: inactive
Potency [8]: inactive
Potency [9]: inactive
Potency [10]: inactive
Potency [11]: inactive
max response [12]: -18.9%
outcome [13]: inactive
Potency [14]: inactive
max response [19]: -10.8%
max response [20]: -9.41% (inactive)
Potency [15]: inactive
Potency [17]: inactive
Potency [18]: inactive
